Bioassay records from PubChem BioAssay.
Most compounds without a hit are left out; they make up all but 19% or so of the library.
BCR signal inh: blocks chronic active B-cell receptor signaling; ABC-DLBCL IkBa-CBG/CBR reporter, luminescence ratio, 4 h; Potency, µM (doses to about 46.1 µM), for inactives: top-dose activity change, negative = inhibition, most hits filed as inhibitors; hit rate 0.05% among 340,000; AID 493014; active = well fitted inhibition curve with a large enough effect in the signal ratio, with a control signal flat, not every such curve was filed as active; inconclusive = small, poorly fitted or top-dose-only effect, or effect the other way, or a change in a side signal; the % refers to the signal ratio;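 also: potency is read from the fitted curve at half-maximal effect; plate controls were basal doxycycline-induced cells for no effect and cells given 10 µM MG132 for full effect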
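TMD8 ABC-DLBCL cells carrying doxycycline-inducible green luciferase fused to IkappaBalpha plus unfused red luciferase were exposed to compounds (up to 46 uM) for 4 hrs at 37C. Activity came from the overlap-corrected green/red luminescence ratio.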
SW480 rereplic: inducers of DNA re-replication in SW480 colon cancer cells | hit rate 1.8% among 340,000 | AID 624297 | Potency, µM (top dose mostly 46.1 µM), without a hit: top-dose re-replication activation, most hits filed as activators | SW480 DNA re-replication, Hoechst DNA content imaging, 48 h; also: potency is read from the fitted curve at half-maximal effect; % of control where 0% means no effect; nearly all actives have a fitted effect of over 55% in size
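Image-based DNA-content assay: after two days of treatment, nuclei were labelled with the DNA dye Hoechst and imaged, and hits were compounds raising the count of nuclei showing high fluorescence intensity.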
DT40 TDP1 no CPT: qHTS for Inhibitors of human tyrosyl-DNA phosphodiesterase 1 (TDP1): qHTS in cells in absence of CPT. hit rate 15% among 420,000. Potency, µM (top dose mostly 46.2 µM), without a hit: at the top dose activity change, negative = growth inhibition, usual class: inhibitors. DT40 Tdp1-/- hTDP1 cells, no CPT, ATP luminescence, 48 h; also: potency is read from the fitted curve at half-maximal effect; % is scaled to controls: 0 for no effect and ±100 for the full control effect; nearly all actives have a fitted effect of over 55% in size
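Cells were dispensed at 400 per well, compounds added by pin tool, plates incubated ≥48 hr at 37 °C, then CellTiter-Glo added for 30 min at room temperature before luminescence reading. Line: DT40 Tdp1-/- complemented with hTDP1; camptothecin omitted.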
MCF10A rereplic: induces DNA re-replication in MCF 10a normal breast cells; hit rate 2.9% among 350,000; AID 624296; Potency, µM (highest dose often 46.1 µM), for the others: at the highest dose activity, positive = re-replication, hits mostly activators; MCF 10A DNA re-replication, Hoechst nuclear intensity, 48 h; also: potency is read from the fitted curve at half-maximal effect; % of control where 0% means no effect; nearly all actives have a fitted effect of over 50% in size
IL1B secr inh: inflammasome signaling inhibition, IL-1 beta readout. AID 743279. activity change, % at 57.5 µM. hit rate 4.7% among 360,000. THP-1 LPS/ATP IL-1B secretion, AlphaLISA, 16 h; hits give low values; in the data active = activity change below about -50%; inconclusive = mostly about -30% to -49%; also: % is scaled to controls: 0 for no effect and ±100 for the full control effect
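THP-1 cells pretreated 1 hr with compounds (up to 57.5 uM final), then stimulated with LPS (250 ng/mL final) plus ATP (1.25 mM final); secreted IL-1B measured by AlphaLISA after 16 hr, decreased signal indicating inhibition.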
DT40 TDP1 CPT: DT40-hTDP1 cell growth loss with CPT | chicken DT40 Tdp1-/-;hTDP1 cells + 20 nM CPT, ATP luminescence, 48 h | Potency, µM (doses to about 46.2 µM), without a hit: at the highest dose activity change, negative = growth inhibition, actives largely listed as inhibitors | hit rate 12% among 420,000; also: potency is read from the fitted curve at half-maximal effect; % is scaled to controls: 0 for no effect and ±100 for the full control effect; nearly all actives have a fitted effect of over 55% in size
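Chicken DT40 Tdp1-/- cells complemented with human TDP1, 400 cells/well, exposed to compounds plus 20 nM camptothecin for at least 48 h at 37 C; viability read as ATP content by CellTiter-Glo luminescence.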
The depositor's hits bear a star; ? = inconclusive; / = no result shown. Unless noted, calls follow the shape of the dose curve; as a rule, active = well fitted curve in the direction sought with a large enough effect; inconclusive = small, poorly fitted or top-dose-only effect, or another doubt; inactive = no such curve, though single readings can be large; an effect the other way counts as inactive or inconclusive.

SMILES	BCR signal inh	SW480 rereplic	DT40 TDP1 no CPT	MCF10A rereplic	IL1B secr inh	DT40 TDP1 CPT
CCc1c(O)nc(SCC(=O)Nc2ccccc2)n(-c2ccccc2C)c1=O	/	/	-16%	/	29	0%
COc1ccc2[nH]c(=O)c(CNc3cccc(C)c3)cc2c1	-2%	1%	12µM*	9%	15	13µM*
Cc1cc(CNC(=O)COc2ccccc2F)c2ccccc2n1	?	-11%	?	7%	59	15µM*
COc1ccc(Cn2c(=N)c(C(=O)NCC3CCCO3)cc3c(=O)n4ccccc4nc32)cc1 (configuration not stated)	?	?	?	15µM*	-18	?
CC[C@]12c3[nH]c4ccc(Cl)cc4c3CCN1C(=O)[C@@H](CC(=O)NCc1ccc(OC)c(OC)c1)C[C@@H]2C(=O)N1CCN(C(=O)c2ccco2)CC1	-1%	?	?	-4%	26	?
Cn1c(=O)c2[nH]c(CN(Cc3ccccc3)Cc3ccccc3)nc2n(C)c1=O	4%	-8%	15µM*	4%	24	10µM*
Cc1ccc(-c2nnc(SCC(=O)NCC3CCCO3)nc2-c2ccc(C)cc2)cc1 (configuration not stated)	-11%	-2%	23µM*	3%	9	?
CC(C)C(=O)Nc1nnc2n1CCS2	/	/	10%	/	/	1%
CC(=O)Nc1ccc(NC(=O)C(C)Oc2ccccc2C(=O)NCc2ccccc2)cc1 (configuration not stated)	?	-4%	?	6%	-9	?
COc1ccc(NC(=O)N(C)[C@H]2C[C@H]3c4[nH]c5ccc(-c6ccc7c(c6)OCO7)cc5c4CCN3C[C@H]2[C@H](C)O)cc1	/	/	10µM*	/	-12	8.2µM*
O=[N+]([O-])c1ccc(N2CCN(S(=O)(=O)c3ccc(Cl)c(Cl)c3)CC2)cc1NCCN1CCOCC1	1%	2%	8.2µM*	6%	8	?
CC(C)c1ccc(NC2CCCN(C(=O)c3cccs3)C2)cc1 (configuration not stated)	3%	-4%	?	19%	-20	21µM*
COc1ncc2nc(CCc3ccccc3)c(=O)n(Cc3cccs3)c2n1	/	/	21µM*	/	/	?
COC(=O)c1c(C)[nH]c(C(=O)OC(C)C(=O)N(C)C2CCCCC2)c1C (configuration not stated)	?	-3%	16µM*	-1%	-17	?
COC1=C(N)C(=O)c2nc(C)ccc2C1=O	/	?	7.3µM*	11%	14	5.2µM*
Cc1ccc(C)c(Cn2c(=O)n(Cc3ccccc3)c(=O)c3c2c2cc(C)ccc2n3C)c1	/	/	-17%	/	/	-9%
C=C(C)c1ccc(C(C)(C)NC(=O)N(Cc2ccccc2)Cc2ccco2)cc1	?	3%	16µM*	4%	0	18µM*
COc1cc2c(cc1OC)C(CNC(=O)C=Cc1ccccc1)C2 (configuration not stated)	/	/	?	/	42	-21%
Cc1scc(C(=O)N/N=C/c2ccc(Cl)s2)c1C	-1%	-397%	16µM*	5%	-6	?
COc1ccc(CCC(=O)Nc2c(-c3ccc(N(C)C)cc3)[nH][nH]c2=O)cc1	/	/	-84%	/	-23	?
Cc1nonc1C(=O)N/N=C/c1cc2c(cc1Br)OCO2	?	9%	14%	18%	-13	-23%
Cc1ccc(CNC(=O)NC23CC4CC(CC(C4)C2)C3)cc1	1%	19%	?	29%	-12	23µM*
COc1cc(C(=O)NNC(=S)NC(=O)c2ccccc2C)cc(OC)c1OC	-21%	18%	?	?	-2	16µM*
Cc1ccnc(SCC(=O)NC2CC2)n1	0%	?	3%	3%	22	-8%
O=C(N/N=C/c1ccc([N+](=O)[O-])o1)c1cn(-c2ccccc2)nc1-c1ccc(Cl)cc1	4%	?	?	?	5	?
SMILES	BCR signal inh	SW480 rereplic	DT40 TDP1 no CPT	MCF10A rereplic	IL1B secr inh	DT40 TDP1 CPT
COc1ccccc1CNc1nc(Nc2ccccc2OC)c2sccc2n1	/	/	4.6µM*	/	7	5.8µM*
CCCCNC(=O)C1C(c2ccccc2)=Nc2ccccc2N1C(=O)c1ccc(C)cc1 (configuration not stated)	/	/	?	/	36	13µM*
COc1ccc(-n2nc(C(=O)NCC(=O)N3CCN(Cc4ccccc4)CC3)c3ccccc3c2=O)cc1	1%	3%	?	2%	?	23µM*
Cc1ccc(NC(=O)Cn2ccn(Cc3ccc(Cl)cc3)c(=O)c2=O)cc1C	/	/	5%	/	/	-11%
N#CCCN(C(=O)COC(=O)C1CCN(S(=O)(=O)c2ccccc2C(F)(F)F)CC1)c1ccccc1	/	-9%	19%	8%	-5	6%
O=C(COc1cc2oc(=O)c3c(c2cc1Cl)CCC3)NCCCn1ccnc1	?	-8%	?	23µM*	-22	-13%
O=C(NCCc1ccccc1)c1coc(=O)c(Br)c1	?	10µM*	0.58µM*	?	-99*	0.82µM*
COc1cccc(Cn2c(=O)c(CCc3ccccc3)nc3cnc(OC)nc32)c1	/	/	23µM*	/	/	?
NC(=O)c1nsc(C(=O)N(c2ccccc2)C(C(=O)NCC2CCCO2)c2ccc(F)cc2)c1N (configuration not stated)	2%	22%	?	12%	-13	?
